Assay results as given in PubChem BioAssay AID1159580 (chemical genetic matrix, 2015).
In all, about 5,500 compounds went through this assay and about 2,000 (36%) were called active. Inconclusive results (about 18%) are left out. No stated cut-off is given here; in the data, active means normalized growth mostly below about 0.91 (no sharp cut-off); inconclusive means no clear call, values can overlap the other calls; inactive means mostly above about 0.92. This is one part of the list.

Assay: chemical genetic growth profiling, strain panel (AID 1159580);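 further: tested at 20 µM; growth read once vehicle control cultures reached saturation at 30 °C; 1 = growth at the plate median or of vehicle wells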
Settings: growth OD

Measured: normalized growth

CC(=O)c1cc(CC=C(C)C)c(O)c(CC=C(C)C)c1
active: S. cerevisiae deletion strains, locus YKR001C, strain vps1, stronger effect = lower value 0.898 | S. cerevisiae deletion strains, locus YLR418C, strain cdc73, stronger effect = lower value 0.758 | S. cerevisiae deletion strains, locus YOR184W, strain ser1, stronger effect = lower value 0.838
inactive: S. cerevisiae deletion strains, locus YJL187C, strain SWE1 (second series), stronger effect = lower value 0.961 | S. cerevisiae deletion strains, locus YJL187C, strain SWE1, stronger effect = lower value 1.01 | S. cerevisiae deletion strains, locus YJR043C, strain POL32, stronger effect = lower value 0.998 | S. cerevisiae deletion strains, locus YKL009W, strain mrt4, stronger effect = lower value 0.947 | S. cerevisiae deletion strains, locus YKL068W, stronger effect = lower value 0.969 | S. cerevisiae deletion strains, locus YKL085W, strain MDH1 (second series), stronger effect = lower value 0.967 | S. cerevisiae deletion strains, locus YKL085W, strain MDH1, stronger effect = lower value 0.967 | S. cerevisiae deletion strains, locus YKL160W, strain elf1, stronger effect = lower value 1 | S. cerevisiae deletion strains, locus YKR026C, strain gcn3, stronger effect = lower value 1.01 | S. cerevisiae deletion strains, locus YKR091W, strain srl3, stronger effect = lower value 1.01 | S. cerevisiae deletion strains, locus YLL001W, strain dnm1, stronger effect = lower value 1 | S. cerevisiae deletion strains, locus YLL026W, stronger effect = lower value 1.01 | S. cerevisiae deletion strains, locus YLL041C, strain sdh2, stronger effect = lower value 1.01 | S. cerevisiae deletion strains, locus YLR027C, strain aat2, stronger effect = lower value 1.01 | S. cerevisiae deletion strains, locus YLR039C, strain RIC1, stronger effect = lower value 0.697 | S. cerevisiae deletion strains, locus YLR058C, strain SHM2, stronger effect = lower value 0.982 | S. cerevisiae deletion strains, locus YLR102C, strain apc9, stronger effect = lower value 0.964 | S. cerevisiae deletion strains, locus YLR221C, strain rsa3, stronger effect = lower value 1 | S. cerevisiae deletion strains, locus YLR258W, strain gsy2, stronger effect = lower value 1.01 | S. cerevisiae deletion strains, locus YLR262C, strain YPT6 (second series), stronger effect = lower value 0.949 | S. cerevisiae deletion strains, locus YLR262C, strain YPT6, stronger effect = lower value 0.747 | S. cerevisiae deletion strains, locus YLR268W, strain sec22, stronger effect = lower value 0.924 | S. cerevisiae deletion strains, locus YLR320W, strain mms22, stronger effect = lower value 1.01 | S. cerevisiae deletion strains, locus YLR330W, strain CHS5, stronger effect = lower value 0.923 | S. cerevisiae deletion strains, locus YLR342W, strain FKS1 (second series), stronger effect = lower value 1.03 | S. cerevisiae deletion strains, locus YLR342W, strain FKS1, stronger effect = lower value 1.02 | S. cerevisiae deletion strains, locus YLR357W, strain rsc2, stronger effect = lower value 1.04 | S. cerevisiae deletion strains, locus YLR370C, strain arc18, stronger effect = lower value 1 | S. cerevisiae deletion strains, locus YLR371W, strain rom2, stronger effect = lower value 0.968 | S. cerevisiae deletion strains, locus YLR384C, strain iki3, stronger effect = lower value 1.01 | S. cerevisiae deletion strains, locus YML016C, strain PPZ1, stronger effect = lower value 0.992 | S. cerevisiae deletion strains, locus YML032C, strain rad52, stronger effect = lower value 0.988 | S. cerevisiae deletion strains, locus YML120C, strain ndi1, stronger effect = lower value 0.997 | S. cerevisiae deletion strains, locus YML124C, strain tub3, stronger effect = lower value 0.965 | S. cerevisiae deletion strains, locus YMR058W, strain fet3, stronger effect = lower value 1.01 | S. cerevisiae deletion strains, locus YMR078C, strain ctf18, stronger effect = lower value 0.962 | S. cerevisiae deletion strains, locus YMR125W, strain sto1, stronger effect = lower value 1.02 | S. cerevisiae deletion strains, locus YMR129W, stronger effect = lower value 1.01 | S. cerevisiae deletion strains, locus YMR205C, strain PFK2, stronger effect = lower value 1.01 | S. cerevisiae deletion strains, locus YMR223W, strain ubp8, stronger effect = lower value 0.951 | S. cerevisiae deletion strains, locus YMR231W, strain pep5, stronger effect = lower value 1.01 | S. cerevisiae deletion strains, locus YMR307W, strain GAS1, stronger effect = lower value 0.833 | S. cerevisiae deletion strains, locus YNL067W, strain RPL9B, stronger effect = lower value 0.925 | S. cerevisiae deletion strains, locus YNL071W, strain lat1, stronger effect = lower value 1.01 | S. cerevisiae deletion strains, locus YNL128W, strain TEP1, stronger effect = lower value 0.917 | S. cerevisiae deletion strains, locus YNL153C, strain GIM3, stronger effect = lower value 0.985 | S. cerevisiae deletion strains, locus YNL209W, strain ssb2, stronger effect = lower value 1.01 | S. cerevisiae deletion strains, locus YNL233W, strain BNI4, stronger effect = lower value 0.953 | S. cerevisiae deletion strains, locus YNL248C, strain rpa49, stronger effect = lower value 1.01 | S. cerevisiae deletion strains, locus YNL250W, strain rad50, stronger effect = lower value 0.979 | S. cerevisiae deletion strains, locus YNL271C, strain bni1, stronger effect = lower value 0.962 | S. cerevisiae deletion strains, locus YNL298W, strain CLA4, stronger effect = lower value 0.979 | S. cerevisiae deletion strains, locus YNL307C, strain MCK1, stronger effect = lower value 0.955 | S. cerevisiae deletion strains, locus YNL322C, strain KRE1 (second series), stronger effect = lower value 1.01 | S. cerevisiae deletion strains, locus YNR049C, strain mso1, stronger effect = lower value 1.01 | S. cerevisiae deletion strains, locus YNR052C, strain pop2, stronger effect = lower value 0.989 | S. cerevisiae deletion strains, locus YOL006C, strain TOP1, stronger effect = lower value 0.75 | S. cerevisiae deletion strains, locus YOL012C, strain htz1 0.849 | S. cerevisiae deletion strains, locus YOL147C, strain pex11, stronger effect = lower value 0.981 | S. cerevisiae deletion strains, locus YOR001W, strain rrp6, stronger effect = lower value 1.02 | S. cerevisiae deletion strains, locus YOR061W, strain CKA2, stronger effect = lower value 0.978 | S. cerevisiae deletion strains, locus YOR069W, strain VPS5, stronger effect = lower value 0.986 | S. cerevisiae deletion strains, locus YOR070C, strain gyp1, stronger effect = lower value 1.02 | S. cerevisiae deletion strains, locus YOR080W, strain dia2, stronger effect = lower value 1.02 | S. cerevisiae deletion strains, locus YOR083W, strain WHI5, stronger effect = lower value 1 | S. cerevisiae deletion strains, locus YOR106W, strain vam3, stronger effect = lower value 0.995 | S. cerevisiae deletion strains, locus YOR136W, strain idh2, stronger effect = lower value 0.973 | S. cerevisiae deletion strains, locus YOR144C, strain elg1, stronger effect = lower value 0.981 | S. cerevisiae deletion strains, locus YOR265W, strain rbl2, stronger effect = lower value 1.02 | S. cerevisiae deletion strains, locus YOR270C, strain vph1, stronger effect = lower value 0.949 | S. cerevisiae deletion strains, locus YOR290C, strain snf2, stronger effect = lower value 1.02 | S. cerevisiae deletion strains, locus YOR316C, strain cot1, stronger effect = lower value 0.979 | S. cerevisiae deletion strains, locus YPL051W, strain arl3, stronger effect = lower value 1.01 | S. cerevisiae deletion strains, locus YPL078C, strain atp4, stronger effect = lower value 1.01 | S. cerevisiae deletion strains, locus YPL106C, strain sse1, stronger effect = lower value 1.06 | S. cerevisiae deletion strains, locus YPL240C, strain hsp82, stronger effect = lower value 1.02 | S. cerevisiae deletion strains, locus YPL241C, strain CIN2, stronger effect = lower value 0.974 | S. cerevisiae deletion strains, locus YPR119W, strain clb2, stronger effect = lower value 0.987 | S. cerevisiae deletion strains, locus YPR141C, strain kar3, stronger effect = lower value 0.97 | S. cerevisiae deletion strains, locus YPR163C, strain tif3, stronger effect = lower value 0.952 | S. cerevisiae deletion strains, locus YPR167C, strain met16, stronger effect = lower value 0.974 | S. cerevisiae deletion strains, strain wtn01, stronger effect = lower value 0.908 | S. cerevisiae strains, strain wild type, stronger effect = lower value 0.957
